Laboratory results published in PubChem BioAssay (NCI).
Compounds without any hit were thinned out: in the full panel of roughly 83,000, 20% have a hit.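 Negative percent growth values reflect cell death: -40 means 40% of the cells present at the start died, and -100 means all died.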 The source made the active and inactive calls. The calls were made as follows: active = growth percent below 10; inactive = the rest.

What was measured:
Assay in all cases: NCI-60 one-dose screen, 48 h (100 = growth as untreated, 0 = no growth, -100 = all killed)
Conditions in all cases: 10 µM
NCI-H23 lung = test system: NCI-H23 lung
NCI-H226 lung = test system: NCI-H226 lung
NCI-H322M lung = test system: NCI-H322M lung
HOP-62 NSCLC = test system: HOP-62 NSCLC
NCI-H460 lung = test system: NCI-H460 lung
NCI-H522 lung = test system: NCI-H522 lung
A549/ATCC NSCLC = test system: A549/ATCC NSCLC
786-0 renal = test system: 786-0 renal
COLO 205 colon = test system: COLO 205 colon
DU-145 prostate = test system: DU-145 prostate
K-562 leukemia = test system: K-562 leukemia
MALME-3M melanoma = test system: MALME-3M melanoma
MDA-MB-231 breast = test system: MDA-MB-231 breast
RXF 393 renal = test system: RXF 393 renal
SF-268 CNS = test system: SF-268 CNS
SF-295 CNS = test system: SF-295 CNS
SF-539 CNS = test system: SF-539 CNS
UACC-257 melanoma = test system: UACC-257 melanoma
M14 melanoma = test system: M14 melanoma
HCT-15 colon = test system: HCT-15 colon

Measured: growth

COc1cccc(-c2cc(-c3cccc(NS(C)(=O)=O)c3)nc(N)c2C#N)c1O
active: NCI-H460 lung 8.75% | NCI-H522 lung 0.405% | COLO 205 colon -6.05% | MALME-3M melanoma -5.49% | SF-295 CNS -1.4% | SF-539 CNS 3.03%
inactive: NCI-H23 lung 26.7% | NCI-H226 lung 74.5% | NCI-H322M lung 34.6% | HOP-62 NSCLC 52.1% | A549/ATCC NSCLC 31% | 786-0 renal 49.4% | DU-145 prostate 15.1% | K-562 leukemia 17.1% | MDA-MB-231 breast 53.7% | RXF 393 renal 29.3% | SF-268 CNS 42.6% | UACC-257 melanoma 79.8% | M14 melanoma 41.3% | HCT-15 colon 26.7%

CCOC(=O)C(NC(=O)C(Cl)Cl)C(O)c1ccccc1 (stereo not given)
inactive: NCI-H23 lung 102% | NCI-H226 lung 93.1% | NCI-H322M lung 105% | HOP-62 NSCLC 82.8% | NCI-H460 lung 102% | NCI-H522 lung 122% | A549/ATCC NSCLC 117% | 786-0 renal 129% | COLO 205 colon 126% | DU-145 prostate 102% | K-562 leukemia 87.5% | MALME-3M melanoma 108% | MDA-MB-231 breast 98.3% | RXF 393 renal 78.7% | SF-268 CNS 99.3% | SF-295 CNS 76.1% | SF-539 CNS 99.5% | UACC-257 melanoma 105% | M14 melanoma 92.6% | HCT-15 colon 117%

Cc1ccc(CC#N)cc1C
inactive: NCI-H23 lung 110% | NCI-H226 lung 96.1% | NCI-H322M lung 101% | HOP-62 NSCLC 101% | NCI-H460 lung 99.1% | NCI-H522 lung 98% | A549/ATCC NSCLC 109% | 786-0 renal 103% | COLO 205 colon 111% | DU-145 prostate 85.4% | K-562 leukemia 73.8% | MALME-3M melanoma 121% | MDA-MB-231 breast 97.2% | RXF 393 renal 83.2% | SF-268 CNS 86.2% | SF-295 CNS 93% | SF-539 CNS 87.5% | UACC-257 melanoma 127% | M14 melanoma 96.9% | HCT-15 colon 95.4%

COc1ccc(-c2cc(-c3ccc(N(C)C)cc3)c(C#N)c(N3CCCC3)n2)cc1
inactive: NCI-H23 lung 93.6% | NCI-H226 lung 82.5% | NCI-H322M lung 92.3% | HOP-62 NSCLC 99.7% | NCI-H460 lung 69.9% | NCI-H522 lung 69.4% | A549/ATCC NSCLC 77.2% | 786-0 renal 95.6% | COLO 205 colon 65.9% | DU-145 prostate 86.8% | K-562 leukemia 69.3% | MALME-3M melanoma 122% | MDA-MB-231 breast 64.1% | SF-268 CNS 96.7% | SF-295 CNS 93.8% | SF-539 CNS 88.8% | UACC-257 melanoma 88% | M14 melanoma 73.3% | HCT-15 colon 71.4%
active: RXF 393 renal -2.09%

O=C(Nc1cccc(-n2cc(-c3ccncc3)c(-c3ccc(O)c(Cl)c3)n2)c1)Nc1ccc(Cl)c(Cl)c1
active: NCI-H23 lung 5.31% | NCI-H322M lung -6.78% | HOP-62 NSCLC 8.83% | NCI-H460 lung -4.26% | NCI-H522 lung -13.1% | A549/ATCC NSCLC 0.252% | 786-0 renal -6.94% | K-562 leukemia 5.72% | MALME-3M melanoma -27% | MDA-MB-231 breast -44.9% | RXF 393 renal -26.2% | SF-295 CNS -40.4% | SF-539 CNS -19.8% | UACC-257 melanoma -42.7% | M14 melanoma -50.3%
inactive: NCI-H226 lung 51.1% | COLO 205 colon 77.8% | DU-145 prostate 11.5% | SF-268 CNS 10.9% | HCT-15 colon 14.1%

CCCCCCN1CCN(Cc2ccc(N(CC)CC)cc2)C(=O)C1=O
inactive: NCI-H23 lung 39.9% | NCI-H226 lung 64.2% | NCI-H322M lung 32% | HOP-62 NSCLC 33.3% | NCI-H460 lung 10.5% | A549/ATCC NSCLC 21.6% | 786-0 renal 51.3% | K-562 leukemia 11.7% | MALME-3M melanoma 10.1% | MDA-MB-231 breast 44.4% | SF-268 CNS 42.5% | SF-295 CNS 11.8% | UACC-257 melanoma 33.7% | HCT-15 colon 41.5%
active: NCI-H522 lung -7.64% | COLO 205 colon 6.83% | DU-145 prostate -7.77% | RXF 393 renal 7.71% | SF-539 CNS -1.86% | M14 melanoma 9.15%

CCOC(=O)N1C/C(=C/c2ccc(Cl)cc2)C(=O)/C(=C/c2ccc(Cl)cc2)C1
active: K-562 leukemia 3.7%
inactive: NCI-H23 lung 72.1% | NCI-H226 lung 39.3% | NCI-H322M lung 79.2% | HOP-62 NSCLC 64.7% | NCI-H460 lung 77.8% | NCI-H522 lung 65.5% | A549/ATCC NSCLC 61.1% | 786-0 renal 65.6% | COLO 205 colon 45.3% | DU-145 prostate 46.3% | MALME-3M melanoma 84.9% | MDA-MB-231 breast 68.3% | RXF 393 renal 47.4% | SF-268 CNS 52.3% | SF-295 CNS 44.2% | SF-539 CNS 98% | UACC-257 melanoma 94.2% | M14 melanoma 57.1% | HCT-15 colon 34.3%

N#CCCN1C/C(=C/c2ccccc2)C(=O)/C(=C/c2ccccc2)C1
active: NCI-H522 lung -51.6% | K-562 leukemia 2.2% | MALME-3M melanoma -28.7% | M14 melanoma -9.82% | HCT-15 colon -56.4%
inactive: NCI-H23 lung 78.9% | NCI-H226 lung 69.8% | NCI-H322M lung 86% | HOP-62 NSCLC 59.5% | NCI-H460 lung 71% | A549/ATCC NSCLC 76.6% | 786-0 renal 34.1% | COLO 205 colon 59.4% | DU-145 prostate 35.2% | MDA-MB-231 breast 13.9% | RXF 393 renal 50.3% | SF-268 CNS 24.7% | SF-295 CNS 26.3% | SF-539 CNS 76.1% | UACC-257 melanoma 56.2%
